This is a sample that favours compounds with a hit; in the whole collection about 4.8% have one here.
ssDAF12 agonist: S. stercoralis DAF-12 activation, primary screen | 370,000 compounds, 1% hits | activation, % at 6.8 µM | AID 652126 | HEK293 ssDAF-12/GRIP1 lit1-tk-luc reporter, luminescence; % of 3 µM dafachronic acid response;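 active means activation above the mean over all tested compounds plus 3 SD, cut at about 0.9% in these data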
SMARCA2 activ: SMARCA2 function activation, primary screen. MG213 cells, MMTV-luciferase reporter, dexamethasone, overnight. activation, % at 9.1 µM. 370,000 compounds, 1% hits. AID 652017; in the data active means activation above about 7.8%
DAX1 inh-1: blocks DAX1 repression of SF-1 activated StAR promoter; inhibition, % at 6.8 µM; 370,000 compounds, 1.1% hits; HEK293T StAR-luciferase reporter, SF-1/DAX-1 repression relief; AID 652010;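 active means inhibition above the mean over all tested compounds plus 3 SD, cut at about 3.6% in these data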;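 further: higher inhibition means more luminescence from relief of DAX-1 repression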
hgDAF-12 ag: agonists of H. glycines DAF-12 nuclear receptor; HEK293 GAL4-hgDAF12 UAS-luciferase reporter, agonist luminescence; normalized to butyrate control; activation, % at 6.8 µM; 370,000 compounds, 1.8% hits;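 active means activation above a cutoff set at the mean of all screened compounds plus 3 SD, cut at about 10% in these data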
DAX1 inh-2: inhibits human nuclear receptor DAX1; P51843; HEK293 Gal4-DAX1 luciferase reporter, luminescence; inhibition, % at 6.75 µM; 340,000 compounds, 0.99% hits; AID 504766;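 active means inhibition above the mean over all tested compounds plus 3 SD, cut at about 4.2% in these data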;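 further: inhibition shows as a rise in luminescence from relieved DAX1 repression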
Target sequence (P51843 207-470 limits assumed): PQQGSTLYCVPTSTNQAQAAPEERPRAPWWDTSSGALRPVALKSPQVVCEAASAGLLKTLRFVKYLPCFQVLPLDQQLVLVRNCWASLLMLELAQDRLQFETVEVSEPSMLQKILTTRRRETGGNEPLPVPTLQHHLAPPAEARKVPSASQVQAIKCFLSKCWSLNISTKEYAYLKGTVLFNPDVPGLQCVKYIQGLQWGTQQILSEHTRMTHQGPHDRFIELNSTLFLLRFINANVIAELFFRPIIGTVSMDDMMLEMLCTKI
hcDAF-12 act: H. contortus DAF-12 activation, primary screen | activation, % at 6.8 µM | 370,000 compounds, 1.4% hits | HEK293 hcDAF-12 lit1-tk-luc reporter, luminescence; 0% DMSO, 100% Δ7-dafachronic acid;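 active means activation above the mean of all tested compounds plus 3 SD, cut at about 5.5% in these data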
DAX1 inh confirm: NR0B1 (human) inhibition, confirmation; shares compounds with DAX1 inh-1; HEK293T StAR-promoter luciferase reporter, SF-1/DAX-1 repression; inhibition, % at 6.8 µM; 2,400 compounds, 87% hits; AID 652134;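 active means inhibition above the average of every tested compound plus 3 SD, cut at about 3.8% in these data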;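 further: active compounds raise luminescence by relieving repression of the StAR reporter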
SF1 mutant ctr: nonselective inhibitor or artifact in SF-1 mutant DAX1 counter-screen. inhibition, % at 6.8 µM. 2,400 compounds, 78% hits. AID 652136. shares compounds with DAX1 inh-1. HEK293 StAR-luciferase, SF-1 AF2 mutant, luminescence;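 active means inhibition above the mean of all tested compounds plus 3 SD, cut at about 3% in these data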
Each line names hits and unclear results; the compound was inactive in the other large screens (follow-up assays come after a bar, where shown).

O=C(Nc1cccc(C(=O)O)c1)Nc1ccc2c(c1)OCO2	DAX1 inh-1 6.8 | DAX1 inh confirm 6.3 | SF1 mutant ctr 5.5
COc1ccc(C2C(C(=O)N3CCN(C=O)CC3)CC(=O)N2c2ccc(OC)cc2)cc1 (stereo not drawn)	none (no result: DAX1 inh-2)
Cc1ccc2nc(NCc3ccccc3)c(C=NCc3cccnc3)c(=O)n2c1	none
CC(=O)Nc1cnc(-c2ccc3c(c2)OCO3)cn1	DAX1 inh-1 4.8, hgDAF-12 ag 12 (no result: DAX1 inh-2) | DAX1 inh confirm 9.0 | SF1 mutant ctr 5.7
Cc1ccc(CN(C)C(=O)C2CCC(=O)N(CCc3ccccc3)C2)o1 (stereo not drawn)	DAX1 inh-1 5.8 | DAX1 inh confirm 4.2 | SF1 mutant ctr 3.6
Cc1ccsc1C(=O)NNC(=O)C1C2C=CC(C2)C1C(=O)O (stereo not drawn)	ssDAF12 agonist 1.1, SMARCA2 activ 9.0, DAX1 inh-1 5.2, hgDAF-12 ag 17.1, hcDAF-12 act 9.5 | DAX1 inh confirm 3.8 | SF1 mutant ctr inactive
CCOC(=O)[C@@]12CCC3=C1N(CCC3)C(=O)[C@H](CC(=O)NCc1ccc(OC)c(OC)c1)C2	none (no result: DAX1 inh-2)
CCc1ccc(C(=O)NCC2(c3ccccc3)CCOCC2)o1	DAX1 inh-1 4.6, hgDAF-12 ag 13 | DAX1 inh confirm 6.7 | SF1 mutant ctr 3.4
Cc1ccc2nc(-c3ccc(Cl)cc3)c(Cc3ccccn3)n2c1	DAX1 inh-1 6.7, hgDAF-12 ag 11 (no result: DAX1 inh-2) | DAX1 inh confirm 14 | SF1 mutant ctr 4.5
O=C(c1ccc(F)cc1Cl)N1CCCC(c2nc(-c3cccs3)no2)C1 (stereo not drawn)	none (no result: DAX1 inh-2)
O=C(Nc1ccc2c(c1)OCCO2)c1ccc(Br)s1	ssDAF12 agonist 1.5, DAX1 inh-1 5.9, hgDAF-12 ag 12, hcDAF-12 act 5.8 | DAX1 inh confirm 14 | SF1 mutant ctr 5.6
COc1cccc(CNC(=O)[C@H]2CCCN2C(=O)[C@H]2CCCN2C(=O)OC(C)(C)C)c1	none (no result: DAX1 inh-2)
CC(C)OC(=O)c1ccc(NC(=O)c2ccccc2)cc1	none
CCc1ccc(CNC(=O)Cc2ccc(NC(=O)C3=C(C)OCCS3)cc2)cc1	DAX1 inh-1 15 | DAX1 inh confirm 21 | SF1 mutant ctr inactive
COc1ccccc1NC(=S)OCCN1CCCC12CCC(c1ccccc1)CC2 (stereo not drawn)	none (no result: SMARCA2 activ, DAX1 inh-1, DAX1 inh-2)
CCOC(=O)N1CCN(C(=O)c2ccc3oc(CCCc4ccccc4)nc3c2)CC1	DAX1 inh-1 5.2 | DAX1 inh confirm 6.0 | SF1 mutant ctr inactive
CCOc1ccc(NC(=O)C2CC3CCC2C3)cc1 (stereo not drawn)	none (no result: DAX1 inh-2)
COc1ccccc1NC(=O)NCCC1=CCCCC1	none
Cn1nc(C(=O)N2CCN(c3ccccc3F)CC2)c2c1-c1ccccc1S(=O)(=O)C2	none
COC(=O)c1ccc(S(=O)(=O)N2CCC(NC(=O)CCc3ccccc3)CC2)cc1	none (no result: DAX1 inh-2)
Cc1ccc(NCc2ccco2)cc1C	none
COc1cc(OC)cc(C(=O)Nc2ccc3nc4n(c(=O)c3c2)CCCCC4)c1	DAX1 inh-1 6.0 | DAX1 inh confirm inactive | SF1 mutant ctr inactive
O=C(NCC1(N2CCCCC2)CCCCC1)c1ccc(NS(=O)(=O)c2ccccc2)cc1	DAX1 inh-1 8.9 | DAX1 inh confirm 9.0 | SF1 mutant ctr 5.6
O=C1[C@H]2C[C@@]3(n4ccc5ccccc54)c4ccccc4N(S(=O)(=O)c4ccccc4)[C@H]3N2C(=O)CN1Cc1ccccc1	none (no result: DAX1 inh-2)
CC(C)CN1CCN(CC#Cc2ccccc2)CC1CCO (stereo not drawn)	none
CCCCOCCCNC(=O)C[C@@H]1C(=O)N2CCCC3=C2[C@@]1(C(=O)OC)CCCC3	none (no result: DAX1 inh-2)
COC(=O)c1cc2c(c3c4cc(F)ccc4n(S(=O)(=O)c4cccc(C)c4)c13)C(=O)N(C)C2	none (no result: DAX1 inh-2)
CCC(C)NC(=O)CN1C(=O)C2CCCCN2C(=O)c2ccccc21 (stereo not drawn)	none (no result: DAX1 inh-2)
Cc1ccc(-c2nc(C=Nc3ccccc3)c(O)o2)cc1	none
COc1ccc(NC(=O)CSc2ccccn2)cc1	none
Cc1nc2cc(NC(=O)Nc3nccs3)ccc2n1C	DAX1 inh-1 4.6, hgDAF-12 ag 11 | DAX1 inh confirm 15 | SF1 mutant ctr 8.5
O=S1(=O)c2ccc(N3CCC[C@H]3CO)cc2O[C@@H]2CCN1C2	none (no result: DAX1 inh-2)
CSc1nnc(NC(=O)c2ccc3c(c2)OCO3)s1	DAX1 inh-1 13, hgDAF-12 ag 11, hcDAF-12 act 6.0 | DAX1 inh confirm inactive | SF1 mutant ctr inactive

Source: PubChem BioAssay
